From PubChem BioAssay AID1159580 (chemical genetic matrix, 2015)
Where “and” joins values, the source holds several entries; their conditions need not be identical. Equal values may be shown once. Hit rate of the full screen: of about 5,500 compounds, about 2,000 (36%) were called active. Inconclusive results (about 18%) are left out. The list shows a part of the results. Values without a mark were called inactive. No stated cut-off is given here; in the data, active means normalized growth mostly below about 0.91 (no sharp cut-off); inconclusive means no clear call, values can overlap the other calls; inactive means mostly above about 0.92.

Assay: chemical genetic growth profiling, strain panel (AID 1159580);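 further: tested at 20 µM; growth read once vehicle control cultures reached saturation at 30 °C; 1 = growth at the plate median or of vehicle wells; lower values mean less growth of the strain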
Conditions: S. cerevisiae deletion strains, growth OD

Question: Which normalized growth (locus YAL013W, strain DEP1, hits give low values) does the source give for `COC(=O)C(C)c1ccc(C(=O)c2cccs2)cc1` (stereo unspecified) here?
Answer: 0.998

Question: And the normalized growth (locus YAL021C, strain ccr4, hits give low values)?
Answer: 1.01

Question: What about the normalized growth (locus YAL026C, strain drs2, hits give low values) of the same compound?
Answer: 0.988

Question: And the normalized growth (locus YAL030W, strain snc1, hits give low values)?
Answer: 1.01

Question: And the normalized growth (locus YBL061C, strain skt5, hits give low values)?
Answer: 1.01

Question: And the normalized growth (locus YBR009C, strain hhf1, hits give low values)?
Answer: 1

Question: What about the normalized growth (locus YBR021W, strain FUR4, hits give low values) of the same compound?
Answer: 0.971

Question: And the normalized growth (locus YBR023C, strain chs3, hits give low values)?
Answer: 1.01

Question: What about the normalized growth (locus YBR171W, strain sec66, hits give low values) of the same compound?
Answer: 1.01

Question: What about the normalized growth (locus YBR229C, strain ROT2, hits give low values) of the same compound?
Answer: 0.998

Question: What about the normalized growth (locus YBR231C, strain swc5, hits give low values) of the same compound?
Answer: 1.02

Question: And the normalized growth (locus YBR279W, strain paf1, hits give low values)?
Answer: 1

Question: And the normalized growth (locus YCL011C, strain gbp2, hits give low values)?
Answer: 1

Question: And the normalized growth (locus YCL016C, strain dcc1, hits give low values)?
Answer: 1

Question: And the normalized growth (locus YCL029C, strain bik1, hits give low values)?
Answer: 0.96

Question: And the normalized growth (locus YCL061C, strain MRC1, hits give low values)?
Answer: 1.01

Question: What about the normalized growth (locus YCL069W, strain vba3, hits give low values) of the same compound?
Answer: 1.01

Question: And the normalized growth (locus YCR088W, strain abp1, hits give low values)?
Answer: 1

Question: What about the normalized growth (locus YDL005C, strain med2, hits give low values) of the same compound?
Answer: 1.01

Question: And the normalized growth (locus YDL035C, strain GPR1, hits give low values)?
Answer: 0.957

Question: And the normalized growth (locus YDL040C, strain nat1, hits give low values)?
Answer: 1.01

Question: What about the normalized growth (locus YDL074C, strain BRE1, hits give low values) of the same compound?
Answer: 0.981

Question: And the normalized growth (locus YDL101C, strain DUN1, hits give low values)?
Answer: 1.01

Question: And the normalized growth (locus YDL134C, strain PPH21, hits give low values)?
Answer: 0.996

Question: And the normalized growth (locus YDL185W, strain tfp1, hits give low values)?
Answer: 0.939

Question: And the normalized growth (locus YDL192W, strain arf1, hits give low values)?
Answer: 0.951

Question: What about the normalized growth (locus YDR001C, strain nth1, hits give low values) of the same compound?
Answer: 1.02

Question: What about the normalized growth (locus YDR069C, strain doa4, hits give low values) of the same compound?
Answer: 1.02

Question: What about the normalized growth (locus YDR101C, strain arx1, hits give low values) of the same compound?
Answer: 0.975

Question: What about the normalized growth (locus YDR137W, strain rgp1, hits give low values) of the same compound?
Answer: 1

Question: What about the normalized growth (locus YDR150W, strain NUM1, hits give low values) of the same compound?
Answer: 0.985

Question: And the normalized growth (locus YDR159W, strain sac3, hits give low values)?
Answer: 1.02

Question: And the normalized growth (locus YDR162C, strain NBP2, hits give low values)?
Answer: 0.998

Question: And the normalized growth (locus YDR195W, strain ref2)?
Answer: 0.993

Question: And the normalized growth (locus YDR297W, strain sur2, hits give low values)?
Answer: 1.01

Question: What about the normalized growth (locus YDR318W, strain mcm21, hits give low values) of the same compound?
Answer: 0.907 (active)

Question: What about the normalized growth (locus YDR334W, strain swr1, hits give low values) of the same compound?
Answer: 1.01

Question: And the normalized growth (locus YDR335W, strain msn5, hits give low values)?
Answer: 0.997

Question: What about the normalized growth (locus YDR388W, hits give low values) of the same compound?
Answer: 0.973

Question: What about the normalized growth (locus YDR392W, strain spt3, hits give low values) of the same compound?
Answer: 0.999

Question: And the normalized growth (locus YDR502C, strain sam2, hits give low values)?
Answer: 0.959

Question: What about the normalized growth (locus YEL003W, strain gim4, hits give low values) of the same compound?
Answer: 1.01

Question: And the normalized growth (locus YEL037C, strain rad23, hits give low values)?
Answer: 1

Question: And the normalized growth (locus YEL061C, strain CIN8 (second series), hits give low values)?
Answer: 1.01

Question: What about the normalized growth (locus YEL061C, strain CIN8, hits give low values) of the same compound?
Answer: 0.991

Question: And the normalized growth (locus YER015W, strain faa2, hits give low values)?
Answer: 1.01

Question: And the normalized growth (locus YER016W, strain bim1, hits give low values)?
Answer: 1

Question: What about the normalized growth (locus YER110C, hits give low values) of the same compound?
Answer: 0.955

Question: And the normalized growth (locus YER111C, strain swi4, hits give low values)?
Answer: 1.01

Question: What about the normalized growth (locus YER155C, strain BEM2 (second series), hits give low values) of the same compound?
Answer: 1.01

Question: And the normalized growth (locus YER155C, strain BEM2, hits give low values)?
Answer: 0.997

Question: What about the normalized growth (locus YER167W, strain BCK2, hits give low values) of the same compound?
Answer: 0.956

Question: And the normalized growth (locus YFR010W, strain ubp6, hits give low values)?
Answer: 1.01

Question: And the normalized growth (locus YGL078C, strain dbp3, hits give low values)?
Answer: 0.968

Question: And the normalized growth (locus YGL086W, strain mad1, hits give low values)?
Answer: 0.92 (active)

Question: And the normalized growth (locus YGL167C, strain pmr1, hits give low values)?
Answer: 1.01

Question: What about the normalized growth (locus YGL173C, strain kem1, hits give low values) of the same compound?
Answer: 1.02

Question: And the normalized growth (locus YGL227W, strain vid30, hits give low values)?
Answer: 1.01

Question: What about the normalized growth (locus YGL240W, strain doc1, hits give low values) of the same compound?
Answer: 1

Question: What about the normalized growth (locus YGL248W, strain PDE1, hits give low values) of the same compound?
Answer: 0.998

Question: What about the normalized growth (locus YGL253W, strain hxk2, hits give low values) of the same compound?
Answer: 1

Question: What about the normalized growth (locus YGR078C, strain PAC10, hits give low values) of the same compound?
Answer: 0.995

Question: And the normalized growth (locus YGR135W, strain pre9, hits give low values)?
Answer: 0.946

Question: And the normalized growth (locus YGR229C, strain SMI1, hits give low values)?
Answer: 0.96

Question: What about the normalized growth (locus YGR252W, strain gcn5, hits give low values) of the same compound?
Answer: 0.934

Question: What about the normalized growth (locus YHR013C, strain ard1, hits give low values) of the same compound?
Answer: 1.01

Question: What about the normalized growth (locus YHR027C, strain rpn1, hits give low values) of the same compound?
Answer: 1.01

Question: What about the normalized growth (locus YHR030C, strain SLT2, hits give low values) of the same compound?
Answer: 0.991 and 0.936

Question: What about the normalized growth (locus YHR079C, strain IRE1 (second series), hits give low values) of the same compound?
Answer: 0.968

Question: And the normalized growth (locus YHR079C, strain IRE1, hits give low values)?
Answer: 0.949

Question: And the normalized growth (locus YHR094C, strain hxt1, hits give low values)?
Answer: 0.947

Question: And the normalized growth (locus YHR129C, strain ARP1, hits give low values)?
Answer: 0.999

Question: What about the normalized growth (locus YHR142W, strain chs7, hits give low values) of the same compound?
Answer: 0.991

Question: And the normalized growth (locus YHR200W, strain rpn10, hits give low values)?
Answer: 0.954

Question: And the normalized growth (locus YIL066C, strain RNR3, hits give low values)?
Answer: 0.977

Question: What about the normalized growth (locus YIL073C, strain SPO22, hits give low values) of the same compound?
Answer: 0.851

Question: What about the normalized growth (locus YIR030C, strain dcg1, hits give low values) of the same compound?
Answer: 0.957

Question: And the normalized growth (locus YJL092W, strain hpr5, hits give low values)?
Answer: 1

Question: What about the normalized growth (locus YJL095W, strain BCK1 (second series), hits give low values) of the same compound?
Answer: 1.01

Question: And the normalized growth (locus YJL095W, strain BCK1, hits give low values)?
Answer: 1.01 and 0.972

Question: What about the normalized growth (locus YJL115W, strain asf1, hits give low values) of the same compound?
Answer: 1.03

Question: What about the normalized growth (locus YJL129C, strain trk1, hits give low values) of the same compound?
Answer: 1.04

Question: What about the normalized growth (locus YJL134W, strain LCB3, hits give low values) of the same compound?
Answer: 0.991

Question: And the normalized growth (locus YJL154C, strain vps35, hits give low values)?
Answer: 1

Question: What about the normalized growth (locus YJL164C, strain tpk1, hits give low values) of the same compound?
Answer: 0.998

Question: What about the normalized growth (locus YJL166W, strain qcr8, hits give low values) of the same compound?
Answer: 1

Question: And the normalized growth (locus YJL168C, strain set2, hits give low values)?
Answer: 0.973

Question: And the normalized growth (locus YJL187C, strain SWE1 (second series), hits give low values)?
Answer: 1

Question: And the normalized growth (locus YJL187C, strain SWE1, hits give low values)?
Answer: 1.01

Question: And the normalized growth (locus YJR043C, strain POL32, hits give low values)?
Answer: 0.972

Question: What about the normalized growth (locus YJR066W, strain TOR1, hits give low values) of the same compound?
Answer: 0.982
